Laboratory results published in PubChem BioAssay.

target: Beta-adrenergic receptor kinase 1 (Homo sapiens) (UniProt P25098); assay: GRK2 binders displacing RNA aptamer, biochemical, validation, human GRK2, bead flow cytometry (AID 488806); conditions: bead-bound GRK2, FAM-aptamer displacement, at 10 µM, stronger effect = higher value
Sequence (P25098 whole entry, looked up): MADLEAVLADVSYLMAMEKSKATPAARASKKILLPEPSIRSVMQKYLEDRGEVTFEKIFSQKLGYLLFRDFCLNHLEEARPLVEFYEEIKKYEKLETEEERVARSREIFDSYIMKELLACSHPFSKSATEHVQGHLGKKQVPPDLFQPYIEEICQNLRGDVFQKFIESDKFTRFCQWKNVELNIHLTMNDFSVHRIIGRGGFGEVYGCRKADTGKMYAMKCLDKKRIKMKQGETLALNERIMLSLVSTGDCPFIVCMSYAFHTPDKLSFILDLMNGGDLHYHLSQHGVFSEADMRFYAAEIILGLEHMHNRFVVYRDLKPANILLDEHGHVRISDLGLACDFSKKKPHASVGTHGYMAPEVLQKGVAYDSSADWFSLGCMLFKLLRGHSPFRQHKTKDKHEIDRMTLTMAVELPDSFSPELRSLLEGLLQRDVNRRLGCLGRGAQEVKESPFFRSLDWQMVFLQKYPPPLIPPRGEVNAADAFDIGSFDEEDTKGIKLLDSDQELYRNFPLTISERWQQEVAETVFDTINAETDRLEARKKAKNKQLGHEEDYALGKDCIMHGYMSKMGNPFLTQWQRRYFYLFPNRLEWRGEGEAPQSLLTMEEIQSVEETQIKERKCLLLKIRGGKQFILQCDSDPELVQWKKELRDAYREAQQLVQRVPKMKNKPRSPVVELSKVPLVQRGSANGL

Aptamer binding inhibition, inactive:
Cc1oc2cc(O)cc(O)c2c(=O)c1-c1ccc2c(c1)OCCCO2 3%
O=C(c1ccco1)N1CCCN(Cc2nc(-c3ccc4c(c3)OCO4)no2)CC1 2%
COc1ccc2nc(S(=O)Cc3ncc(C)c(OC)c3C)[nH]c2c1 (stereo not given) 2%
CSCCC(NC(C)=O)C(=O)Oc1ccc2c3c(c(=O)oc2c1)CCCC3 (stereo not given) 4%
CCOC(=O)C1NN=C(C(=O)c2ccccc2)C1c1ccc(Cl)cc1 (stereo not given) 3%
CSCCC(NC(=O)OC(C)(C)C)C(=O)Oc1ccc2c(=O)c(-c3ccc4c(c3)OCCO4)coc2c1 (stereo not given) 2%
COc1cc2c(cc1OC)/C(=C/c1ccc(Cl)cc1)C(=O)OC2 4%
COc1ccc(-c2coc3c(CN4CCOCC4)c(O)ccc3c2=O)cc1 -6%
OCCC1CN(Cc2ccccc2-c2ccco2)CCN1C1CCCC1 (stereo not given) 0%
O=C(O)C1CCN(C(=O)COc2ccc3c4c(c(=O)oc3c2)CCC4)CC1 1%
Cc1ccc(C(=O)NCCNC(=O)c2ccccc2)cc1 0%
CC(=O)OCC(=O)[C@@]1(O)CC[C@H]2[C@@H]3CCC4=CC(=O)C=C[C@]4(C)[C@H]3[C@@H](O)C[C@@]21C 1%
CCCc1cc(C(N)=S)ccn1 2%
Cc1ccc(Cl)c(Nc2ccccc2C(=O)O)c1Cl 2%
COc1ccccc1/C=C/C(=O)OCCN1CCOCC1 -4%
Fc1ccc(-c2cc(-c3ccccc3)nc(-n3cccn3)n2)cc1 4%
O=c1c(-c2ccccc2)c(O)c2cccc3c2n1CCC3 -3%
COc1cc(CC(=O)NCCc2ccc(S(N)(=O)=O)cc2)cc(OC)c1OC -4%
CN(C)CCC(c1ccc(Cl)cc1)c1ccccn1 (stereo not given) -7%
Cc1ccc2nc(N=C(N)N)nc(C)c2c1 -1%
CCn1c(N2CCN(CC(=O)c3c(C)n(C)c4ccc(OC)cc34)CC2)nc2c1c(=O)[nH]c(=O)n2C 1%
CC1(c2ccccc2)CC(C)(C)N2C(=O)C(=O)c3cccc1c32 (stereo not given) 4%
O=C(COc1cc(O)c2c(=O)c3ccccc3oc2c1)OCc1ccccc1 -2%
C[N+](C)(C)CCOP(=O)([O-])OC[C@H](O)CO 1%
O=C(/C=C/Sc1ccccc1)c1ccccc1 -1%
O=C1Cc2ccccc2C(c2ccccc2)N1 (stereo not given) -3%
Cc1ccc(NC(=O)CSc2nc(O)c(Cc3ccccc3)c(=O)n2-c2ccccc2)cc1 3%
COCCn1c(SCCOc2ccccc2)nc2ccccc2c1=O 5%
CC(=O)Oc1ccc2c(=O)c(Oc3ccccc3[N+](=O)[O-])coc2c1 3%
CCc1c(C(C)=O)oc2ccc3c(C)cc(=O)oc3c12 1%
COc1ccc(-c2[nH]ncc2CN(C)C(C)c2ccon2)c(OC)c1 (stereo not given) 2%
Cc1c(O)c(=O)ccn1C 1%
COc1ccc2cc(C(=O)Nc3ccc(S(N)(=O)=O)cc3)sc(=O)c2c1OC -4%
Cc1cnc(NC(=O)C2=C(O)c3ccccc3S(=O)(=O)N2C)s1 3%
O=C(O)c1ccc(N2C(=O)/C(=C\c3ccccc3)N=C2c2ccccc2)cc1 2%
O=C(CCC(=O)NCCO)NCCO 7%
CC(=O)O[C@H]1C[C@@]2(C)[C@@H](C[C@@H](O)[C@H]3[C@@]4(C)CC[C@@H](O)[C@@H](C)C4CC[C@@]32C)/C1=C(\CCC=C(C)C)C(=O)O (stereo not given in full) -1%
O=C(c1cc2cc(Br)ccc2o1)N1CCCC1 0%
CCOc1ccc2nc(NC(=O)NC3CCCCC3)sc2c1 4%
O=C(/C=C/c1c[nH]c2ccccc12)c1cccc2ccccc12 2%
